Shown are actives, neighbours in structure and some others; about 3.1% of the full set was active somewhere.
miR122 inh: miR-122 Renilla sensor signal increase in Huh7, primary screen, miR-122 inhibitor project, cell-based, single point, plate reader. Huh7 miR-122 Renilla luciferase sensor, 48 h; neutral wells = 0, positive control = 100. activation (reporter increase), % at 12.5 µM. 340,000 tested, 0.3% active. AID 602342, 2012;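 active means mean replicate activation score at least 90 and every replicate individually at or above 90; inconclusive means only one of the two criteria met; inactive means neither criterion met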;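 further: higher luciferase means less miR-122 activity so hits act as miR-122 inhibitors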
PAX8 inh HTS: inhibitors of PAX8-driven TPO luciferase reporter, primary screen, RMG-I cells, single concentration; 360,000 tested, 1.2% active; SteadyGlo, 24 h; inhibition, % at 12.6 µM;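 active means mean replicate inhibition at least 60% with every replicate also reaching 60%; inconclusive means only one of the two criteria is met; inactive means mean below 60% and not all replicates reaching 60%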;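 further: luciferase light reporting Pax8 driven TPO promoter activity; plate controls were median of neutral control wells for no effect and mitoxantrone controls for full effect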
EWS-Fli block: EWS/Fli-driven NR0B1 reporter inhibitors, primary screen, A673 cells, NR0B1 luciferase, luminescence, MLPCN library. viability-normalised. inhibition, % at 12.6 µM. 350,000 tested, 0.67% active. AID 651661, 2012;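 active means mean inhibition of at least 50% after viability correction, with every replicate also passing that limit; inconclusive means mean reaches 50% but only one of two replicates passes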;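 further: firefly luciferase signal divided by Alamar Blue viability fluorescence both relative to DMSO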
C2C12 statin: suppressors of statin myotoxicity in C2C12 myotubes, primary screen, cell-based, single point, plate reader; C2C12 myotubes + simvastatin, ATP luminescence, 48 h; scaled: DMSO 0, geranylgeraniol control 100; 330,000 tested, 0.78% active; rescue of ATP level, % at 7.49 µM;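 active means mean ATP rescue above about 67%, or every replicate alone reaching that limit, limit read from the data, passing the limit was not always enough; inconclusive means no clear call, values can overlap the other calls; inactive means mean under the limit and some replicate under it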;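 further: myotubes were challenged with 10 µM simvastatin during compound exposure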
Env fusion inh: inhibitors of HIV-1 Env-driven cell-cell fusion, primary screen, HeLa-JRFL effector, CEM21 target cells, luciferase; inhibition, % at 12.3 µM; 360,000 tested, 1.1% active;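 active means mean replicate inhibition score of at least 50 and every replicate individually at or above 50; inconclusive means only one of the two criteria met; inactive means mean below 50 and not all replicates reaching 50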;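 further: 0% = plate neutral controls and 100% = maraviroc near 300 nM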
INS-1E GSIS act: GLuc luminescence reporter in INS-1E cells, primary screen for activators of glucose-dependent secretion of insulin; INS-1E GLuc reporter insulin secretion, 2-3 h; activation, % at 16.6 µM; 370,000 tested, 0.61% active; AID 743287, 2014;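 active means lowest replicate activation of at least 40%, so every replicate reaches that level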;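 further: 0% = median of neutral control wells and 100% = median of IBMX positive control wells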
* marks the source's active call; other numbers are inactive results; u = inconclusive; x = not tested or not shown; [ ] = remark or other dose.

SMILES | miR122 inh | PAX8 inh HTS | EWS-Fli block | C2C12 statin | Env fusion inh | INS-1E GSIS act
COc1ccccc1-c1cc2nc(-c3ccccc3)cc(N3CCN(C(=O)c4ccoc4)CC3)n2n1 | -12.4 | 67.1* | 21.9 | -2.4 | x | 9.4
COC(=O)[C@]12CCCCC=C1N(Cc1ccc(Cl)cc1Cl)C(=O)[C@H](CC(=O)NCc1ccccc1)C2 | x | -5.5 | -1.7 | x | -2.0 | -31.5
O=C(CCCN1C(=O)/C(=C/c2ccccc2OC(F)F)SC1=S)Nc1cccnc1 | 23.2 | 98.3* | -4.2 | 8.7 | 8.6 | -10.7
Cc1ccccc1S(=O)(=O)N1CC(=O)N2[C@@H](CO)[C@H](c3ccc(C#CCC4CCCC4)cc3)[C@@H]2C1 | x | -9.1 | -1.1 | x | x | 43.1*
O=C1CC(Sc2nnc(-c3ccccc3O)o2)C(=O)N1c1ccccc1 (configuration not stated) | -0.3 | x | 28.6 | 4.1 | x | 102.8
O=C(/C=C/c1ccccc1)Nc1cccnc1Oc1ccccc1F | 5.1 | -63.5 | -48.7 | 94.5* | -26.5 | x
C[C@@H]1CN([C@H](C)CO)C(=O)Cc2cc(NC(=O)Cn3cnnn3)ccc2O[C@@H]1CN(C)C(=O)Nc1cccc2ccccc12 | 5.1[16.7 µM] | 22.6 | 0.5 | 26.3 | 20.4[16.7 µM] | -4.9
CN1c2ccc(-c3cccc(C#N)c3)cc2[C@H]2[C@H](CCN2C(=O)C2CC2)[C@@H]1CO | x | -9.2 | 9.6 | x | -34.8[16.7 µM] | -4.4
CCOC(=O)Cn1c(S(=O)(=O)Cc2cccc(F)c2)nc(-c2ccccc2)c1-c1ccccc1 | -6.7 | x | x | x | 87.0* | -2.2
O=[N+]([O-])c1ccc(Oc2ccc(/C=N/O)cc2)nc1 | x | -12.5 | 2.5 | x | -8.8 | -33.2
C[C@H]1CN([C@@H](C)CO)S(=O)(=O)c2ccc(-c3cncnc3)cc2O[C@H]1CN(C)C(=O)c1ccc2c(c1)OCO2 | 9.2[16.7 µM] | x | 1.6 | 2.4 | 4.8[16.7 µM] | -8.0
COc1ccc(/C=N/NC(=O)CCC(=O)Nc2ccccc2)cc1OC | x | -4.0 | 8.8 | x | -6.4 | 37.6
O=C(c1ccccc1O)N1N=C(C(F)(F)F)CC1(O)c1ccc([N+](=O)[O-])cc1 (configuration not stated) | -3.5 | 6.1 | 4.7 | -0.5 | 58.7* | -21.4
C=CCn1c(SCC#N)nc2sc(CC)cc2c1=O | -3.7 | -15.1 | 11.3 | 26.3 | 13.1 | 88.7*
Cc1ccc(/C=C2\SC(=S)N(CCCC(=O)Nc3cccnc3)C2=O)cc1 | -8.2 | x | x | x | x | x
COc1cccc(C#Cc2ccc([C@H]3[C@@H](CO)N4C(=O)CN(S(=O)(=O)c5ccccc5C)C[C@H]34)cc2)c1 | x | -7.2 | -1.5 | x | x | 4.7
CCC(=O)Nc1ccc2c(c1)C(=O)N(C)C[C@H](OC)[C@@H](C)CN(C(=O)CC)[C@H](C)CO2 | x | x | -3.8 | -9.1 | 6.3[16.7 µM] | 4.7
Cc1ccc(S(=O)(=O)N[C@H]2CC[C@H](CCNC(=O)C3CCCCC3)O[C@@H]2CO)cc1 | -14.6[16.7 µM] | 4.0 | -2.5 | 4.5 | 9.9[16.7 µM] | -6.3
CCOc1ccc(-c2cccc(NS(=O)(=O)c3cc([N+](=O)[O-])ccc3C)c2)nn1 | 130.5* | 0.1 | -17.9 | 7.9 | x | -16.1
CC(C)N=C(N)N=C(N)Nc1ccc(Cl)cc1 | -15.3 | -11.3 | -8.9 | -21.4 | x | x
CCN1C(=O)C(=Cc2cccc(OC)c2Oc2ccc([N+](=O)[O-])cc2[N+](=O)[O-])SC1=S | -1.2 | 38.2 | 58.2* | -26.1 | -362.7 | 0.1
COc1ccc(CN(C)C[C@@H]2Oc3ccc(NC(=O)Cc4cn(C)c5ccccc45)cc3CC(=O)N([C@H](C)CO)C[C@H]2C)cc1 | -4.7[16.7 µM] | 53.8 | 9.1 | 80.8* | -54.8[16.7 µM] | -18.9
C[C@@H]1CN([C@H](C)CO)C(=O)c2cc(NS(=O)(=O)c3ccc(F)cc3)ccc2O[C@@H](C)CCCCO[C@H]1CN(C)CC1CCCCC1 | -4.3[16.7 µM] | 25.0 | 10.3 | -309.2 | -21.2[16.7 µM] | 3.7
CO[C@@H]1CN(C)C(=O)c2ccc(NC(=O)Nc3ccccc3F)cc2OC[C@@H](C)N(C(C)=O)C[C@@H]1C | 12.0[16.7 µM] | -5.3 | -4.6 | 3.2 | -8.1[16.7 µM] | -0.8
Cn1nnnc1Sc1ncnc2scc(-c3cc4ccccc4o3)c12 | -4.5 | 89.9* | 11.9 | 5.4 | x | x
SMILES | miR122 inh | PAX8 inh HTS | EWS-Fli block | C2C12 statin | Env fusion inh | INS-1E GSIS act
CN1C(C(=O)NCc2cccs2)=CC(c2ccc(F)cc2)=NS1(=O)=O | -0.7 | -20.7 | 2.5 | 7.5 | 71.1* | -1.7
O=C(c1ccc(Cl)cc1)C(CN1CCCC1)c1ccccc1 (configuration not stated) | 6.7 | 48.3 | 65.3* | -32.8 | -412.2 | -9.1
CCOC(=O)Cn1c(S(=O)(=O)Cc2ccc(F)cc2)nc(-c2ccccc2)c1-c1ccccc1 | 6.6 | x | x | 2.9 | -4.2 | x
CO[C@@H]1CN(C)C(=O)c2cc(NC(=O)c3cc(C)on3)ccc2OC[C@H](C)N(CC2CC2)C[C@@H]1C | x | 2.2 | -2.4 | 4.6 | 11.5[16.7 µM] | -10.5
NC(=S)Nc1nc2ccccc2[nH]c1=O | x | x | -6.0 | x | x | x
CCOC(=O)C(Cc1ccccc1)C(=O)Nc1ccc(NC(=O)C(Cc2ccccc2)C(=O)OCC)cc1 (configuration not stated) | -1.8 | 14.8 | x | x | -9.5 | -0.6
N#CC1=C(N)Oc2cc(N)ccc2C1c1ccccc1F (configuration not stated) | 3.8 | 39.4 | 54.5* | -46.2 | 10.7 | -6.9
Cc1ccc(-c2ccc3c(c2)O[C@H](CN(C)C(=O)Nc2ccc(C(F)(F)F)cc2)[C@H](C)CN([C@@H](C)CO)S3(=O)=O)cc1 | -8.5[16.7 µM] | x | 15.2 | x | 7.0[16.7 µM] | -9.8
CCCCNC(=O)CSc1cc(=O)n(C)c2ccccc12 | 2.2 | x | x | x | -51.4 | x
C[C@@H](O)C#Cc1ccc2c(c1)O[C@@H](CN(C)Cc1ccc(-c3ccccc3)cc1)[C@@H](C)CN([C@@H](C)CO)S2(=O)=O | -6.8[16.7 µM] | 50.2 | -5.2 | -40.5 | x | -10.1
O=C(Nc1ccc(F)cc1)Nc1ccc2c(c1)[C@@H]1C[C@H](CC(=O)N3CCCCC3)O[C@H](CO)[C@@H]1O2 | -6.1[16.7 µM] | 7.2 | 13.3 | 6.5 | 89.8*[16.7 µM] | -7.7
CCCn1c(NC(=O)c2ccco2)nc2ccccc21 | 40.8 | x | x | 102.3* | x | 14.6
COc1ccccc1/C=N/N(C(C)=O)c1nc(-c2ccc(F)cc2)cs1 | 6.7 | x | x | x | -83.8 | x

Assay outcomes: PubChem, Broad Institute
